This passage reports growth results from PubChem BioAssay (NCI).

Several values for one entry are separate records, joined by “and”; a condition that tells them apart may be missing. Equal entries are not always repeated. Compounds without any hit were thinned out: in the full panel of roughly 83,000, 20% have a hit.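 Testing used 96-well plates and a 48-hour single-concentration exposure. Example: -40 means 40% of the starting cells died.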 Unmarked numbers belong to inactive results. Activity calls are given as the source filed them. The calls were made as follows: active = growth percent below 10; inactive = the rest.

Among the test systems are HT29 colon; SNB-75 CNS; SNB-19 CNS; U251 CNS; PC-3 prostate; SK-MEL-5 melanoma; UACC-62 melanoma; LOX IMVI melanoma; SK-MEL-28 melanoma; SK-MEL-2 melanoma; EKVX NSCLC; SN12C renal; UO-31 renal; TK-10 renal; ACHN renal; CAKI-1 renal; HL-60(TB) leukemia; CCRF-CEM leukemia; A498 renal; HCT-15 colon.
Assay in all cases: NCI-60 one-dose screen, 48 h (100 = growth as untreated, 0 = no growth, -100 = all killed)
Common to all, as to details: 10 µM unless noted

Regarding `Cc1cc(NC(=O)NCCCOc2ccc(N3C(N)=NC(N)=NC3(C)C)cc2Cl)ccc1S(=O)(=O)F`, the growth was 4.91% (active) in the assay with HT29 colon; 53.1% with SNB-75 CNS; 27.7% in the assay with SNB-19 CNS; 15.8% in the assay with U251 CNS; 11.9% in the assay with PC-3 prostate; 22.6% with SK-MEL-5 melanoma. For the same compound, the growth in the assay with UACC-62 melanoma is 25.2%; with LOX IMVI melanoma, 14.4%; in the assay with SK-MEL-28 melanoma it was 48.9%; with SK-MEL-2 melanoma, 42.2%; with EKVX NSCLC it was 43%; with SN12C renal, 27.8%. Also, the growth with UO-31 renal is 94.9%; in the assay with TK-10 renal it was 46.5%; in the assay with ACHN renal it was 72.6%; in the assay on CAKI-1 renal, 107%; in the assay on HL-60(TB) leukemia it was 29.1%; with CCRF-CEM leukemia it was 32.4%.
On to `CNC(=O)CCl`, for which the growth with HT29 colon was 102%; with SNB-75 CNS, 96%; in the assay with SNB-19 CNS it was 104%; with U251 CNS, 94.7%; with PC-3 prostate, 94.6%; in the assay on SK-MEL-5 melanoma, 96.4%. Also, the growth with UACC-62 melanoma is 96.1%; with LOX IMVI melanoma it was 100%; with SK-MEL-28 melanoma it was 107%; in the assay on SK-MEL-2 melanoma, 101%; with SN12C renal, 96.9%; in the assay with UO-31 renal, 96.5%. In addition, the growth was 99.9% in the assay with TK-10 renal; 114% with ACHN renal; 94.9% in the assay with CAKI-1 renal; 119% with HL-60(TB) leukemia; 94% in the assay with CCRF-CEM leukemia.
Regarding `N[C@@H](CCC(=O)CCl)C(=O)O`, the growth in the assay with HT29 colon is 94.2% [20 µM]; in the assay on SNB-75 CNS, 66.9% [20 µM]; in the assay with SNB-19 CNS it was 93.4% [20 µM]; with U251 CNS, 96.5% [20 µM]; with PC-3 prostate, 100% [20 µM]; with SK-MEL-5 melanoma, 101% [20 µM]. For the same compound, the growth with UACC-62 melanoma is 92.1% [20 µM]; with LOX IMVI melanoma it was 96.7% [20 µM]; in the assay on SK-MEL-28 melanoma it was 103% [20 µM]; in the assay with SK-MEL-2 melanoma, 87.6% [20 µM]; with EKVX NSCLC it was 101% [20 µM]; in the assay with SN12C renal, 89% [20 µM]. Further, the growth is 91% [20 µM] with UO-31 renal; 101% [20 µM] with TK-10 renal; 97.9% [20 µM] with ACHN renal; 97% [20 µM] in the assay on CAKI-1 renal; 110% [20 µM] in the assay on A498 renal; 101% [20 µM] in the assay on HL-60(TB) leukemia. Further, in the assay on CCRF-CEM leukemia, the growth is 97.6% [20 µM].
For the compound `C[C@]12CCc3sc(Nc4ccc(OC(F)(F)F)cc4)nc3C1=CC[C@@H]1[C@@H]2CC[C@]2(C)C(=O)CC[C@@H]12`, the growth with HT29 colon is 13%; in the assay with SNB-75 CNS, 68.6%; with SNB-19 CNS, 56.5%; with U251 CNS, 34.1%; in the assay with PC-3 prostate, 38.6%; in the assay on SK-MEL-5 melanoma it was 95.9%. Also, the growth in the assay on UACC-62 melanoma was 63.4%; in the assay with LOX IMVI melanoma, 34.8%; in the assay with SK-MEL-28 melanoma, 65.3%; in the assay with SK-MEL-2 melanoma, 61.8%; with EKVX NSCLC, 78.4%; in the assay with SN12C renal, 71.2%. In addition, the growth in the assay with UO-31 renal was 54.3%; in the assay on TK-10 renal it was 98.2%; with ACHN renal, 71.6%; in the assay with CAKI-1 renal it was 60.4%; with A498 renal, 75%; in the assay on HL-60(TB) leukemia, 44%.
For the compound `CCCC1CCCCC12C(=O)NC(=O)NC2=O` (configuration not stated), the growth with HT29 colon was 97.2% and 94.3%; with SNB-75 CNS it was 100% and 87.2%; with SNB-19 CNS, 96.2% and 110%; in the assay with U251 CNS it was 97.8% and 102%; in the assay on PC-3 prostate, 104% and 101%; with SK-MEL-5 melanoma it was 95.5% and 103%. In addition, the growth is 98.2% and 109% with UACC-62 melanoma; 97% and 97.1% with LOX IMVI melanoma; 103% and 114% with SK-MEL-28 melanoma; 105% and 99.8% in the assay with SK-MEL-2 melanoma; 85.6% in the assay with EKVX NSCLC; 101% and 106% in the assay on SN12C renal. For the same compound, the growth in the assay on UO-31 renal is 84.3% and 87.9%; in the assay with TK-10 renal, 92.9% and 107%; in the assay with ACHN renal, 104% and 106%; in the assay with CAKI-1 renal, 94.8% and 99.6%; in the assay with A498 renal it was 70.3% and 102%; with CCRF-CEM leukemia, 109% and 101%.
For the compound `N#CCCc1ccccc1`, the growth in the assay on HT29 colon was 104%; in the assay with SNB-75 CNS, 86.3%; with SNB-19 CNS it was 97.7%; with U251 CNS it was 105%; with PC-3 prostate, 108%; in the assay on SK-MEL-5 melanoma, 99.6%. Also, the growth with UACC-62 melanoma was 97.2%; in the assay with LOX IMVI melanoma it was 102%; in the assay with SK-MEL-28 melanoma it was 108%; with SK-MEL-2 melanoma, 121%; in the assay on EKVX NSCLC it was 103%; in the assay on SN12C renal, 103%. Further, the growth in the assay on UO-31 renal is 85%; with TK-10 renal, 113%; in the assay on ACHN renal, 98.4%; in the assay with CAKI-1 renal, 98.2%; in the assay on HL-60(TB) leukemia, 103%; in the assay on CCRF-CEM leukemia, 96.2%.
On to `CC[C@H](C)[C@H](NC(=O)[C@H]1CCCCN1C)C(=O)N(C)[C@H](C[C@@H](OC(C)=O)c1nc(C(=O)NC23C4C5C2C2C3C4C52C(=O)OC)cs1)C(C)C` (some centres not stated), for which the growth was 9.18% (active) with HCT-15 colon; -5.46% (active) in the assay on HT29 colon; 28.1% with SNB-19 CNS; 10.8% in the assay with U251 CNS; 23.5% in the assay with PC-3 prostate; -56.9% (active) in the assay with SK-MEL-5 melanoma. Besides, the growth was 43.8% in the assay on UACC-62 melanoma; 7.09% (active) in the assay with LOX IMVI melanoma; 39.7% in the assay with SK-MEL-2 melanoma; 36.2% in the assay with EKVX NSCLC; 32.5% in the assay with SN12C renal; 33.4% with UO-31 renal. Moreover, the growth was 36.7% with TK-10 renal; 16.2% with ACHN renal; 28.9% in the assay on CAKI-1 renal; 3.94% (active) in the assay on A498 renal; 6.99% (active) with CCRF-CEM leukemia.
With `O=[N+]([O-])c1ccc(CI)cc1`, the growth in the assay with HCT-15 colon is 8.86% (active); with HT29 colon, 47.8%; with SNB-19 CNS, 106%; in the assay with PC-3 prostate it was 95.6%; with UACC-62 melanoma, 79.6%; in the assay on SK-MEL-28 melanoma, 104%. Moreover, the growth is 60% in the assay with SN12C renal; 112% with TK-10 renal; 65.5% with ACHN renal; 54.5% with CAKI-1 renal; 64.4% in the assay with HL-60(TB) leukemia; 21.5% in the assay on CCRF-CEM leukemia.
